Results filed as inconclusive are left out. Entries that show only a call come without a potency. A number with no mark means an inactive call. Activity calls are given as the source filed them. The call rests on the fitted dose curve; in most records, active means well fitted inhibition curve with a large enough effect; inconclusive means small, poorly fitted or top-dose-only effect; inactive means flat fitted curve, though single readings scatter.
Test: P-glycoprotein substrates identified in KB-8-5-11 adenocarcinoma cell line, qHTS therapeutic library screen (AID 1346987); further: nearly all actives have a fitted effect of over 65% in size
Settings: KB-8-5-11 (P-gp overexpressing) viability, CellTiter-Glo, 72 h; series mostly up to 44.5 µM
Procedure, shortened: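 Human cervical adenocarcinoma KB-8-5-11 cells, selected in colchicine to over-express P-gp and assayed without it, were exposed for 72 h to titrated compounds. An ATP-based luminescent viability signal gave AC50.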
With CN(C)CCn1cc(-c2ccc(F)cc2)c(-n2cccc2)n1 the Potency was “inactive”. In the case of CCC(C)CC(=O)OC1C(=O)C(CO)=CC(O)C1C(C)C (centres undefined), the Potency is reported as 7.31 µM (active). With C/C(=C\CO[C@@H]1O[C@H](CO[C@H]2OC[C@](O)(CO)[C@H]2O)[C@@H](O)[C@H](O)[C@H]1O)C(C)(C)O the Potency was “inactive”. In the case of Cc1cc(C(=O)Nc2cc(Nc3ccc4c(/C=C/c5ccccn5)n[nH]c4c3)ccc2F)n(C)n1, the Potency is reported as 18.4 µM (active). For CC(=O)c1ccc2c(c1)[C@H](NC(=O)c1ccc(F)c(Cl)c1)[C@H](O)C(C)(C)O2, the Potency was “inactive”. In the case of C=CC(=O)Nc1cc(-n2c(=O)ccc3cnc4ccc(-c5ccc(NS(C)(=O)=O)cc5)cc4c32)ccc1C, the Potency is reported as “inactive”. With CC[C@H]1OC(=O)[C@H](C)[C@@H](O[C@H]2C[C@@](C)(OC)[C@@H](O)[C@H](C)O2)[C@H](C)[C@@H](O[C@H]2O[C@H](C)C[C@H](N(C)C)[C@H]2O)[C@](C)(O)C[C@@H](C)C(=O)[C@H](C)[C@@H](O)[C@]1(C)O the Potency was “inactive”. For CC(=O)[C@H]1CC[C@H]2[C@@H]3CC=C4C[C@@H](OS(=O)(=O)O)CC[C@]4(C)[C@H]3CC[C@]12C, the Potency was “inactive”. In the case of CCC(CC)(NC(=O)C(C)C)C(=O)N[C@@H](CCCN=C(N)N)C(=O)NC1(C(=O)NC(c2ccc(F)cc2)c2ccc(F)cc2)CCCC1, the Potency is reported as “inactive”. With O=C(Nc1ncc([N+](=O)[O-])s1)c1ccccc1O the Potency was 5.8 µM (active). In the case of CCN(CC)CCCS(=O)(=O)N[C@H](CCc1ccccc1)c1nc(Cc2ccc(Br)cc2)no1, the Potency is reported as 23.1 µM (active). In the case of CN(c1ccc(NC(=O)Nc2ccccc2)cc1)S(=O)(=O)c1cnn(-c2ccc(F)cc2)c1, the Potency is reported as 11.6 µM (active). In the case of CCc1c[nH]c2ncnc(N3CC[C@](N)(CNC(=O)c4ccc(F)cc4F)C3)c12, the Potency is reported as “inactive”. Compound CC(=O)O[C@H]1CC(C)(C)CC2[C@]13CO[C@@]21CCC2[C@@]4(C)CC[C@H](O[C@@H]5OC[C@H](O[C@@H]6O[C@H](CO)[C@@H](O)[C@H](O)[C@H]6O[C@@H]6OC[C@@H](O)[C@H](O)[C@H]6O)[C@H](O)[C@H]5O[C@@H]5O[C@H](CO)[C@@H](O)[C@H](O)[C@H]5O)[C@@](C)(CO)C4CC[C@@]2(C)[C@]1(C)C[C@H]3O (some centres undefined) has an activity change, negative = cytotoxicity of -5.92% [at 9.29 µM]. In the case of O=C(c1c(F)ccc(NS(=O)(=O)N2CC[C@@H](F)C2)c1F)c1c[nH]c2ncc(-c3cnc(C4CC4)nc3)cc12, the Potency is reported as “inactive”. For CCOc1nc(NC(=O)Cc2cc(OC)ccc2OC)cc(N)c1C#N, the Potency was “inactive”. With CC1CCC(=O)CC(SCC(O)C(=O)O)CCC(=O)O1 (centres undefined) the Potency was “inactive”. For Cc1nc2c(C(F)(F)F)cccc2nc1-c1ccc(-c2cccc(S(C)(=O)=O)c2)cc1, the Potency was “inactive”. With C=C1C(=O)O[C@@H]2[C@H]3C(C)=CC(=O)C3=C(C)CC[C@@H]12 the Potency was 14.6 µM (active). For C=C(C)[C@@H]1CC=C(COC(=O)NC(=O)c2ncn3c(=O)n(C)nnc23)CC1, the Potency was “inactive”. In the case of Cc1ccc(C)c(-c2cc(C(F)(F)F)nn2-c2ccc(S(N)(=O)=O)cc2)c1, the Potency is reported as 23.1 µM (active). For O=C(NC[C@H]1CN(c2ccc(N3CCOCC3=O)cc2)C(=O)O1)c1ccc(Cl)s1, the Potency was “inactive”. For COc1ccc(OC)c(-c2ccc(NC(=O)c3ccncc3F)cc2)c1, the Potency was “inactive”. With C/C=C(\C)C(=O)OC1C(C)C2(O)C(C=C(CO)CC3(O)C(=O)C(C)=CC32)C2C(C)(C)C12OC(C)=O (centres undefined) the Potency was “inactive”. For CC(C)c1cc(-c2ccc(F)c3ccccc23)nc(N)n1, the Potency was “inactive”. For CCCN(CCc1ccsc1)C1CCc2c(O)cccc2C1 (centres undefined), the Potency was “inactive”. For Cc1ccccc1CN1CCn2c1nc1c(c2=O)CN(Cc2ccccc2)CC1, the Potency was “inactive”. With C=C1/C(=C/C=C2\CCC[C@@]3(C)C2CCC3[C@H](C)/C=C/[C@@H](O)C2CC2)C[C@@H](O)C[C@@H]1O (some centres undefined) the Potency was “inactive”. For CC(C)(O)C(=O)N1CCN(c2ccc(C(F)(F)F)c(C3=C(c4c[nH]c5ccccc45)C(=O)NC3=O)c2)CC1, the Potency was “inactive”. With CC(=O)O[C@@H]1C[C@@]23C[C@@]24CC[C@H](O[C@@H]2OC[C@H](O)[C@H](O)[C@H]2O)C(C)(C)[C@@H]4CC[C@H]3[C@]2(C)[C@@H](O)C34O[C@H](C[C@@H](C)[C@@H]3[C@@]12C)[C@@H](C(C)(C)O)O4 the Potency was “inactive”. For CCC/C=C/c1cc2c(C=O)c(O)c(CC=C(C)C)cc2o1, the Potency was “inactive”. In the case of CC(O)(C(=O)O)C1CCC2(C)C1CCC1(C)C2CCC2C3(C)CCC(O)C(C)(COC4OC(CO)C(O)C(O)C4O)C3CCC21C (centres undefined), the Potency is reported as “inactive”. For C/C=C(\C)C(=O)OC1C[C@@]2(COC(C)=O)O[C@H]2/C=C\[C@@]2(C)O[C@@H]2[C@H]2OC(=O)C(COC(C)=O)=C12 (some centres undefined), the Potency was “inactive”. For COCC(c1ccc(C(F)(F)F)cc1)N1CCN(C2(C)CCN(C(=O)c3c(C)ncnc3C)CC2)CC1C (centres undefined), the Potency was “inactive”. With CCOC(=O)c1cnc2ccc(-c3cncc(NS(=O)(=O)c4ccccc4)c3)cn12 the Potency was 4.11 µM (active). For C=CS(=O)(=O)NC1CCN(C(=O)CNc2cc(I)c(Cl)cc2OC)CC1, the Potency was 14.6 µM (active). For CC[C@@H]1C[C@]1(NC(=O)[C@@H]1C[C@@H]2CN1C(=O)[C@H](C(C)(C)C)NC(=O)OCC(C)(C)CCCCc1cccc3c1CN(C3)C(=O)O2)C(=O)NS(=O)(=O)C1CC1, the Potency was “inactive”. In the case of OC1CCC(Nc2nc(-c3ccccc3)nc3[nH]ccc23)CC1 (centres undefined), the Potency is reported as “inactive”. With O=C(Nc1ccccc1Cl)c1cnc2ccc(C3CCNCC3)cn12 the Potency was “inactive”.

From PubChem BioAssay (NCATS)
Potency means the concentration at half of the fitted maximal effect.
